The record followed here is PubChem BioAssay.

Experiment [1] can be described thus: antimalarial activity against Dd2 strain (AID 2302;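 active means growth inhibition above 50% at the single 2 µM test dose, taken to imply half-maximal potency below 2 µM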;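 further: 0% = DMSO untreated growth and 100% = chloroquine plus artemisinin killed control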). The conditions noted are these: P. falciparum Dd2 in RBCs, LDH growth readout, 72 h; at 2 µM; stronger effect = higher value.
Experiment [2] is described as follows: HepG2 cytotoxicity, primary screen, cytotoxicity control for P. falciparum antimalarial project, cell-based, ATP luminescence (AID 2303;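 active means inhibition above 50%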;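 further: 0% = DMSO wells and 100% = digitonin-killed cells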). To be noted: HepG2 viability, 24-48 h, at 10 µM, stronger effect = higher value.
Experiment [3] concerns the target L-lactate dehydrogenase (Plasmodium falciparum (isolate CDC / Honduras)) (UniProt Q27743). Kind of experiment: PfLDH activity inhibition – cell lysate, 3D7 strain, counter-screen for P. falciparum growth inhibition project (AID 2304).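 Further: 0% = vehicle and 100% = reference inhibitor.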 To be noted: P. falciparum 3D7 crude extract, LDH APAD/NBT absorbance; at 2 µM; stronger effect = higher value. A general note: Counterscreens check selectivity or assay interference.

Experiment [4] is described as follows: inhibition of 3D7 malaria parasite growth – strain 3D7 (AID 2306).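 Further: 0% = DMSO wells and 100% = chloroquine plus artemisinin control wells.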 To be noted: P. falciparum 3D7 erythrocytic growth, LDH absorbance, 72 h; at 2 µM; stronger effect = higher value.
Experiment [5] deals with Calcium-dependent protein kinase 1 (Plasmodium falciparum (isolate 3D7)) (UniProt P62344). Kind of experiment: PfCDPK1 kinase inhibitors, biochemical, TCAMS library (AID 1159585; cut-off not given, nearly all actives have IC50 up to about 0.98 µM;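 further: inhibitors leave more ATP so luminescence rises with inhibition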). To be noted: recombinant PfCDPK1, Kinase-Glo ATP depletion luminescence.
Chain of Calcium-dependent protein kinase 1 (Plasmodium falciparum (isolate 3D7)) (P62344 whole entry, looked up): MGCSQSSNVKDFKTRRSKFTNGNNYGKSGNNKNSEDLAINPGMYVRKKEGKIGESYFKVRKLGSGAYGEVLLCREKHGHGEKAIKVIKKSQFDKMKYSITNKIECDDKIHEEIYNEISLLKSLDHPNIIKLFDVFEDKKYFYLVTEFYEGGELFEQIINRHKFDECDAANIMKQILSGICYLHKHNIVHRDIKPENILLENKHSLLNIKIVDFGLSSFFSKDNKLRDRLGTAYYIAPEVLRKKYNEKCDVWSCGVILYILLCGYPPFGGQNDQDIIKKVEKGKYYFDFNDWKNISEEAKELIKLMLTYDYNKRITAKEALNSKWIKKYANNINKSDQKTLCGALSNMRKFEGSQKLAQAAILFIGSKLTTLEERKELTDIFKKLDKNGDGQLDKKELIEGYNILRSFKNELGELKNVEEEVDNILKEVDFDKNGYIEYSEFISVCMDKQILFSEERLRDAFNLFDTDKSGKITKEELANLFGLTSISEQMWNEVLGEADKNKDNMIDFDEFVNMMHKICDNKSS
Experiment [6] addresses Plasmodium falciparum protein kinase 6 (PK6, PF3D7_1337100) (UniProt Q8IDW1). Kind of experiment: PfPK6 kinase inhibitors, biochemical, TCAMS library (AID 1159586). The conditions noted are these: recombinant PfPK6, Kinase-Glo ATP depletion luminescence.
Experiment [7] concerns the target Protein kinase 7 (PK7), Plasmodium falciparum 3D7 (PF3D7_0213400) (UniProt Q7YTF7). Briefly: inhibition of Plasmodium PK7 catalytic activity – biochemical, TCAMS antimalarial set, Kinase-Glo luminescence (AID 1159587). To be noted: recombinant PfPK7, Kinase-Glo ATP depletion luminescence.
Experiment [8] concerns the target Calcium-dependent protein kinase 4 (Plasmodium falciparum (isolate 3D7)) (UniProt Q8IBS5). Kind of experiment: PfCDPK4 kinase inhibitors, biochemical, TCAMS library (AID 1159588; cut-off not given, nearly all actives have IC50 up to about 0.91 µM). The conditions noted are these: recombinant PfCDPK4, Kinase-Glo ATP depletion luminescence. (Kinase-Glo measures the ATP left after a reaction by luminescence.)

Unmarked numbers belong to inactive results. For some of these results: Potency and affinity values are given separately. Activity calls are given as the source filed them. Unless noted, how the calls were made is not given here.

Chain of Plasmodium falciparum protein kinase 6 (PK6, PF3D7_1337100) (Q8IDW1 1-305): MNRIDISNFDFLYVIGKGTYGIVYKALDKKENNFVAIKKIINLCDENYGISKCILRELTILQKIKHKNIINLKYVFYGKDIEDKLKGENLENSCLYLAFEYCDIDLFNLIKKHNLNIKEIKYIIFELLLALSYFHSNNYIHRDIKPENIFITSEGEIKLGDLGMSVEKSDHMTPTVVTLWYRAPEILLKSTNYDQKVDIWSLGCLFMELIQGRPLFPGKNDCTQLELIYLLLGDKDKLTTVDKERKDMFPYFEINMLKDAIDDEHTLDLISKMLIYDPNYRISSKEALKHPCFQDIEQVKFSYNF
Chain of L-lactate dehydrogenase (Plasmodium falciparum (isolate CDC / Honduras)) (Q27743 whole entry, looked up): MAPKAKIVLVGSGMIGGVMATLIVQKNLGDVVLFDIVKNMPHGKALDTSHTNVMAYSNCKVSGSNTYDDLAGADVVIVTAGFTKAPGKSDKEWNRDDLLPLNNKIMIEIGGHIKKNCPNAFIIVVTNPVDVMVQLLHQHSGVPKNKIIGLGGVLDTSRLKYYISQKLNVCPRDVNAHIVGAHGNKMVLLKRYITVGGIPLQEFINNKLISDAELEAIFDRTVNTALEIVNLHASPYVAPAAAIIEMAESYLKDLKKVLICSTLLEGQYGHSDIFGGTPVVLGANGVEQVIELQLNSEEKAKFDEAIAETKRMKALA
Chain of Calcium-dependent protein kinase 4 (Plasmodium falciparum (isolate 3D7)) (Q8IBS5 whole entry, looked up): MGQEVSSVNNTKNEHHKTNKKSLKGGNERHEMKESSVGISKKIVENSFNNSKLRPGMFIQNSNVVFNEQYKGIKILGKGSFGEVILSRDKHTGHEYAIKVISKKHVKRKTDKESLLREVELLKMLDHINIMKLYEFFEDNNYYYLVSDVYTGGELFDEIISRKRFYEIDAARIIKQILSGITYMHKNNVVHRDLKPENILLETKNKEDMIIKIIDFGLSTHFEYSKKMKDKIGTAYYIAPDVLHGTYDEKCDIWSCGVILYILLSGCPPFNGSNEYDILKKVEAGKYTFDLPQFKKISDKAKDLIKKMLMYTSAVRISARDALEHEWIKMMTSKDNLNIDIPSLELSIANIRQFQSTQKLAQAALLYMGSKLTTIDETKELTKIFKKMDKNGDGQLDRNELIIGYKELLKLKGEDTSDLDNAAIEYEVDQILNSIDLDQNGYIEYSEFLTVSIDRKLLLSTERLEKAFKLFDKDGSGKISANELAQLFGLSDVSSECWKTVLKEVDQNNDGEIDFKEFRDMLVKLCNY
Chain of Protein kinase 7 (PK7), Plasmodium falciparum 3D7 (PF3D7_0213400) (Q7YTF7 1-343): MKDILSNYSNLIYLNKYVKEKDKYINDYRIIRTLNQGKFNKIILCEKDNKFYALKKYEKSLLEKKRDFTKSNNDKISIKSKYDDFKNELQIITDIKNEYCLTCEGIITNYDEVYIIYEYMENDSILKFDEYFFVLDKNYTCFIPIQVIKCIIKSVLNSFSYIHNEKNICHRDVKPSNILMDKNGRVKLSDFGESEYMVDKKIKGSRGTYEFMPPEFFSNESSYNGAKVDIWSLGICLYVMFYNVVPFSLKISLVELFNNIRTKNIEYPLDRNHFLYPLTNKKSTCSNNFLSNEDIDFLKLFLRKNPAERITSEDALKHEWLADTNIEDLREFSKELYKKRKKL

Regarding `COc1ccc2nccc([C@@H](O)CN3CCC(NCc4cc5cc(Cl)ccc5[nH]4)CC3)c2c1`, the growth inhibition in experiment [1] was 64% (active); in experiment [4], 99% (active). Besides, the inhibition (usually the change of the read-out against control, counted positive when it falls) in experiment [2] was 27%; in experiment [3], 5%. Further, the outcome in experiment [5], in experiment [6], in experiment [7] and in experiment [8] was inactive.
In the case of `Cc1nn(-c2cccc(Cl)c2)c2c1C(C(=O)c1ccc3c(c1)OCO3)CC(=O)N2` (stereo not given), the growth inhibition in experiment [1] was 95% (active); in experiment [4] it was 98% (active). The inhibition in experiment [2] is 5%; in experiment [3] it was -5%. For the same compound, the result in experiment [5], in experiment [6], in experiment [7] and in experiment [8] was inactive.
Regarding `Cc1cc2nc(NC3=NC4(c5ccccn5)N=C(Nc5nc6cc(C)c(C)cc6[nH]5)NC4(c4ccccn4)N3)[nH]c2cc1C` (stereo not given), the growth inhibition in experiment [1] is 62% (active); in experiment [4] it was 87% (active). In addition, the inhibition in experiment [2] was 3%; in experiment [3], -2%. Moreover, the outcome in experiment [5], in experiment [6], in experiment [7] and in experiment [8] was inactive.
`COc1cc2c(cc1CCNCCCCNCCc1cc3c(cc1OC)CCCC3)CCCC2`: the figures for the growth inhibition in experiment [1] and in experiment [4] were 36% and 101% (active), respectively. The inhibition in experiment [2] is 100% (active); in experiment [3] it was 0%. In addition, the outcome in experiment [5], in experiment [6], in experiment [7] and in experiment [8] was inactive.
As for `COC(=O)c1cccc(CNCc2cccc(-c3ccc(-c4nc5c(C)cccc5[nH]4)s3)c2)c1`, the growth inhibition is 65% (active) in experiment [1] and 103% (active) in experiment [4]. Further, the inhibition in experiment [2] was -4%; in experiment [3], 1%. Also, the result in experiment [5], in experiment [6], in experiment [7] and in experiment [8] was inactive.
With `CC(CCc1ccccc1)NCC(O)c1ccc2c3c(cccc13)S(=O)(=O)N2C` (stereo not given), the growth inhibition in experiment [1] and in experiment [4] was 99% (active) each time. Further, the results for the inhibition in experiment [2] and in experiment [3] were 16% and 3%, respectively. Besides, the outcome in experiment [5], in experiment [6], in experiment [7] and in experiment [8] was inactive.
Take `c1cc(-c2ccc(CNC3CCOCC3)cc2)cc(-c2nc3ccccc3[nH]2)c1`: the growth inhibition in experiment [1] and in experiment [4] was 100% (active) each time. In addition, the results for the inhibition in experiment [2] and in experiment [3] were 30% and 3%, respectively. Besides, the result in experiment [5], in experiment [6], in experiment [7] and in experiment [8] was inactive.
Regarding `O=C(Nc1ccc(N2CCCCC2)c(Cl)c1)c1ccc(Br)o1`, the growth inhibition in experiment [1] and in experiment [4] was 94% (active) in each case. Moreover, the results for the inhibition in experiment [2] and in experiment [3] were -8% and -1%, respectively. Moreover, the result in experiment [5], in experiment [6], in experiment [7] and in experiment [8] was inactive.
`CC(O)C1CCCCN1C(=O)c1ccc(-c2ccc(-c3nc4ccccc4[nH]3)s2)cc1` (stereo not given): the growth inhibition in experiment [1] was 98% (active); in experiment [4] it was 101% (active). For the same compound, the inhibition in experiment [2] is 33%; in experiment [3], -2%. In addition, the result in experiment [5], in experiment [6], in experiment [7] and in experiment [8] was inactive.
For the compound `CC(CN1CCN(CC(c2ccc(F)cc2)N2CCN(C)CC2)CC1)C(=O)c1ccc(O)cc1` (stereo not given), the growth inhibition in experiment [1] was 10%; in experiment [4] it was 97% (active). The inhibition in experiment [2] was -2%; in experiment [3] it was -5%. In addition, the result in experiment [5], in experiment [6], in experiment [7] and in experiment [8] was inactive.
With `Oc1ccc(CCNc2nc(NCc3ccccc3-c3ccccc3)nc(N3CCCNCC3)n2)cc1`, the growth inhibition was 20% in experiment [1] and 95% (active) in experiment [4]. The inhibition in experiment [2] was 26%; in experiment [3], -5%. The outcome in experiment [5], in experiment [6], in experiment [7] and in experiment [8] was inactive.
For `CCC(C)NC(=O)Nc1ccc(-c2cccc(-c3nc4ccc(C(F)(F)F)cc4[nH]3)c2)cc1` (stereo not given), the growth inhibition was -1% in experiment [1] and 97% (active) in experiment [4]. The inhibition in experiment [2] is 45%; in experiment [3], 0%. The outcome in experiment [5], in experiment [6], in experiment [7] and in experiment [8] was inactive.
Turning to `CCc1cc2c3c(N)nc(N)nc3ccc2n1C(C)CC` (stereo not given), the growth inhibition was 99% (active) in experiment [1] and 100% (active) in experiment [4]. The results for the inhibition in experiment [2] and in experiment [3] were 73% (active) and 0%, respectively. The result in experiment [5], in experiment [6], in experiment [7] and in experiment [8] was inactive.
With `COc1cccc(CNC[C@@H](O)[C@H](Cc2ccccc2)NC(=O)c2cc(NC(C)C)cc(N3CCCCS3(=O)=O)c2)c1`, the results for the growth inhibition in experiment [1] and in experiment [4] were 97% (active) and 89% (active), respectively. The inhibition in experiment [2] and in experiment [3] was 1% each time. Moreover, the outcome in experiment [5], in experiment [6], in experiment [7] and in experiment [8] was inactive.
For the compound `COc1ccc2nccc(CCC3(O)CCC(NCc4cc5c(cc4F)SCC(=O)N5)CC3)c2c1` (stereo not given), the figures for the growth inhibition in experiment [1] and in experiment [4] were 48% and 87% (active), respectively. Further, the inhibition was 9% in experiment [2] and -2% in experiment [3]. Moreover, the result in experiment [5], in experiment [6], in experiment [7] and in experiment [8] was inactive.
For the compound `CCCCNC[C@@H](O)[C@H](Cc1ccccc1)NC(=O)c1cc2c3c(c1)c(CC)cn3CCS(=O)(=O)N2C`, the growth inhibition in experiment [1] was 98% (active); in experiment [4], 99% (active). Besides, the inhibition in experiment [2] was -6%; in experiment [3] it was -3%. In addition, the result in experiment [5], in experiment [6], in experiment [7] and in experiment [8] was inactive.
In the case of `CC(=O)Nc1cccc(C(=O)Nc2cccc(-c3ccc(-c4nc5ccc(F)cc5[nH]4)cc3)c2)c1`, the growth inhibition in experiment [1] was 9%; in experiment [4], 95% (active). Also, the inhibition in experiment [2] was 60% (active); in experiment [3], 5%. In addition, the result in experiment [5], in experiment [6], in experiment [7] and in experiment [8] was inactive.
As for `CC(C)NCc1ccc(-c2cccc(-c3nc4ccc(F)cc4[nH]3)c2)cc1`, the growth inhibition in experiment [1] is 96% (active); in experiment [4] it was 101% (active). Also, the inhibition was 14% in experiment [2] and -4% in experiment [3]. The outcome in experiment [5], in experiment [6], in experiment [7] and in experiment [8] was inactive.
For `O=C(c1cncc(-c2ccccc2)c1)N(Cc1cncn1Cc1ccccc1F)CC1CC1`, the figures for the growth inhibition in experiment [1] and in experiment [4] were 0% and 100% (active), respectively. For the same compound, the inhibition in experiment [2] was -5%; in experiment [3], -4%. Further, the outcome in experiment [5], in experiment [6], in experiment [7] and in experiment [8] was inactive.
Take `CC(=O)Nc1ccc(CCNC(C)Cc2ccc(C(=O)Nc3ccc(CC(C)NCCc4cccc(Cl)c4)cc3)cc2)cc1` (stereo not given): the growth inhibition is 84% (active) in experiment [1] and 100% (active) in experiment [4]. The inhibition in experiment [2] was 50% (active); in experiment [3], -7%. Besides, the outcome in experiment [5], in experiment [6], in experiment [7] and in experiment [8] was inactive.
